Assay outcomes: PubChem BioAssay, Broad Institute
BL2 CD40 inh: inhibitors of CD40-induced NF-kB signaling, primary screen, BL2 cells, luciferase reporter, single point; CD40L-induced, 4 h; 0.94% of 83,000 active; inhibition, % at 10 µM; AID 1053188, 2014;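 active = mean inhibition of at least 50% with a set share of replicates also reaching that level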
Each line names hits and unclear results; the compound was inactive in the other large screens; [ ] = another dose, or the depositor's remark. The entries come from a sample that favours hits as a whole.

O=C1CC[C@@]2(O)[C@H]3Cc4ccc(O)c5c4[C@@]2(CCN3CC2CC2)[C@H]1O5	none
O=C1NC2C(=CC(O)C(O)C2O)c2cc3c(c(O)c21)OCO3 (configuration not stated)	BL2 CD40 inh 107.5
COc1ccccc1CN1[C@H](CO)[C@@H](c2ccccc2)C12CN(C(=O)Cc1ccccc1)C2	none
COC(=O)[C@H]1[C@H](CO)[C@H]2Cn3c(ccc(-c4ccc(F)cc4)c3=O)[C@@H]1N2C(C)=O	none
N#Cc1ccc(-c2ccc([C@H]3[C@@H](CO)N4CCCCN(C(=O)Cc5ccccc5)C[C@H]34)cc2)cc1	none
COC(=O)[C@H]1[C@H](CO)[C@H]2Cn3c(cccc3=O)[C@@H]1N2CCc1ccccc1	none
CN(C)CC#Cc1ccc([C@@H]2[C@@H](CO)N3CCCCN(C(=O)Cc4ccccn4)C[C@H]23)cc1	none
CS(=O)(=O)N1C[C@@H]2C(c3ccccc3)[C@H](C1)N2CC1CC1 (some centres not stated)	none
CC12CCC3C(CCC4(O)CC(O)CCC34C=O)C1(O)CCC2C1=CC(=O)OC1 (configuration not stated)	BL2 CD40 inh 75.0
C=CCN1[C@@H]2CN(C(C)=O)C[C@H]1C2c1ccccc1 (some centres not stated)	none
COc1ccccc1CN1[C@H](CO)[C@H](c2ccccc2)C12CN(C(=O)Cc1ccccc1)C2	none
CCCNC(=O)N1[C@@H]2c3ccc(-c4ccccc4OC)c(=O)n3C[C@H]1[C@H](CO)[C@H]2C(=O)OC	none
O=C(Cc1ccccc1)N1CCCCN2[C@@H](CO)[C@H](c3ccc(C#Cc4ccccc4)cc3)[C@@H]2C1	none
COC(=O)[C@@H]1[C@@H](CO)[C@@H]2Cn3c(ccc(-c4cccc(C(=O)N(C)C)c4)c3=O)[C@H]1N2CC1CC1	none
Cc1ccc2c(c1)Cc1c(C(=O)NN3CCCCC3)nn(-c3ccc(Cl)cc3Cl)c1-2	none
CN1[C@@H]2CN(CC(F)(F)F)C[C@H]1C2c1ccc(Br)cc1 (some centres not stated)	none
CCNC(=O)[C@H]1O[C@@H](n2cnc3c(N)ncnc32)[C@H](O)[C@@H]1O	none
CN(C(=O)Oc1cccc2ccccc12)C1C=CCC1 (configuration not stated)	none
CN1C[C@@H]2N[C@H](C1)C2c1ccc(Br)cc1 (some centres not stated)	none
CC(C)NC(C)C(=O)c1ccc2ccccc2c1 (configuration not stated)	none
C[C@H](CO)N1C[C@H](C)[C@H](CN(C)C(=O)Oc2ccccc2)OCc2ccccc2-c2c(n(C)c3ccccc23)C1=O	none
O=C(O)[C@H]1[C@H](CO)[C@H]2Cn3c(ccc(-c4ccc(F)cc4)c3=O)[C@@H]1N2CC1CCCCC1	none
COc1cc(C2c3cc4c(cc3CC3COC(=O)C32)OCO4)cc(OC)c1O (configuration not stated)	none
CC(=O)N1C2CN(C)CC1C2c1ccc(Br)cc1 (configuration not stated)	none
O=C1Nc2cc(Cl)c(Cl)cc2N2CCNCC12 (configuration not stated)	none
CC(=O)N1C[C@@H]2N[C@H](C1)C2c1ccc(Br)cc1 (some centres not stated)	none
OC[C@@H]1[C@@H]2c3ccccc3NC[C@@H]2N1Cc1cccnc1	none
CC(C)=CCCN1CCC(NC(=O)[C@](O)(c2ccccc2)C2CCCC2)CC1	none
C[C@H](CO)N1C[C@H](C)[C@H](CN(C)C(=O)Oc2cccc3ccccc23)OCc2cn(nn2)CCCC1=O	none
CC1CC(C)CC(C)C(O)C(C#N)=CC=CCC(C2CCCC2C(=O)O)OC(=O)CC(O)C(C)C1 (configuration not stated)	BL2 CD40 inh 94.1
COc1cccc(-c2ccc([C@@H]3[C@H](CO)N4CCCCN(C(=O)Cc5ccncc5)C[C@@H]34)cc2)c1	none
COc1cccc(-c2ccc([C@H]3[C@H](CO)N4CCCCN(C(=O)Cc5ccncc5)C[C@@H]34)cc2)c1	none
COc1cccc(CN2CC3(C2)[C@H](c2ccccc2)[C@H](CO)N3C(=O)Cc2ccccc2)c1	none
N#Cc1c(Br)n(C2OC(CO)C(O)C2O)c2ncnc(N)c12 (configuration not stated)	BL2 CD40 inh 83
CC12CCC3C(CCC4(O)CC(O)CCC34C=NO)C1(O)CCC2C1=COC(=O)C1 (configuration not stated)	BL2 CD40 inh 56.0
CCN(CCCl)c1cc(CN(C)C)cc(NC(=O)c2ccc(C(=O)Nc3cc(CN(C)C)cc(N(CC)CCCl)c3)cc2)c1	BL2 CD40 inh 108
COC(=O)C1=C(C(=O)OC)C2OC1c1cc3ccccc3cc12	BL2 CD40 inh 102.5
O=C1CNC[C@@H]2[C@H](c3ccc(Br)cc3)[C@@H](CO)N12	none
C[C@H]1CN([C@@H](C)CO)C(=O)CCCn2cc(nn2)CO[C@H]1CN(C)C(=O)Oc1ccc2ccccc2c1	none
O=C1NC2C(O)C(O)C(O)C(O)C2c2cc3c(c(O)c21)OCO3 (configuration not stated)	BL2 CD40 inh 97.1
O=C1CNC[C@H]2[C@@H](c3ccc(Br)cc3)[C@@H](CO)N12	none
CC(C)NC(=O)N1[C@@H]2Cn3c(ccc(-c4cccc(C(=O)N(C)C)c4)c3=O)[C@H]1[C@@H](C(=O)O)[C@@H]2CO	none
O=C1/C(=C/c2ccccc2)C[C@@]2(O)C3Cc4ccc(O)c5c4[C@@]2(CCN3CC2CC2)[C@H]1O5	BL2 CD40 inh 85[25 µM]
COc1ccc2[nH]c3c(c2c1)CCN=C3C	BL2 CD40 inh 58
COC(=O)[C@H]1[C@H](CO)[C@H]2Cn3c(ccc(-c4cccc(F)c4)c3=O)[C@@H]1N2Cc1cccnc1	none
O=C(O)[C@H]1[C@H](CO)[C@H]2Cn3c(ccc(-c4ccccc4)c3=O)[C@@H]1N2C(=O)C1CCCCC1	none
CCOC(=O)C1(c2ccccc2)CCN(CCC(=O)Nc2cccc(Br)c2)CC1	none
CS(=O)(=O)N1CC2NC(C1)C2c1ccc(Br)cc1 (configuration not stated)	none
O=C(Cc1ccncc1)N1CCCCN2[C@H](CO)[C@H](c3ccc(C#Cc4ccccc4F)cc3)[C@@H]2C1	none
CC(=O)OCC12CC(OC(=O)CC(C)C)C(C)=CC1OC1C(O)C(OC(C)=O)C2(C)C12CO2 (configuration not stated)	BL2 CD40 inh 65.0
C[C@H]1CN([C@@H](C)CO)C(=O)c2c(c3ccccc3n2C)-c2ccccc2CO[C@H]1CN(C)C(=O)Oc1ccccc1	none
COC(=O)[C@H]1[C@H](CO)[C@H]2Cn3c(ccc(-c4cncnc4)c3=O)[C@@H]1N2S(=O)(=O)c1ccccc1C	none
C[C@H](CO)N1C[C@H](C)[C@@H](CN(C)C(=O)Oc2cccc3ccccc23)OCc2cnnn2CCCC1=O	none
O=C(Cc1cccnc1)N1CCCCN2[C@H](CO)[C@H](c3ccc(C#CC4(O)CCCC4)cc3)[C@H]2C1	none
